Laboratory results taken from PubChem BioAssay (NCI).
Values joined by “and” are separate entries in the source; they are usually repeats but may differ in a detail not shown here. Equal values may be shown once. Compounds without any hit were thinned out: in the full panel of roughly 79,000, 15% have a hit. More than one record can exist for a structure, and the calls need not agree. Active and inactive are the calls of the source. No stated cut-off is given here; in the data, active means growth inhibition above about 70%; inactive means the rest.

Legend:
[1] = NCI Yeast Anticancer Drug Screen. Data for the rad52 strain (AID 147);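 further: 0% = growth of vehicle-treated control cultures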; details: S. cerevisiae rad52 mutant growth inhibition, stronger effect = higher value
In short: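 Genetically altered yeast (DNA damage repair defect) treated with compound; inhibition calculated relative to vehicle.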

[2] = NCI Yeast Anticancer Drug Screen. Data for the wt1 strain (AID 149);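 further: 0% = growth of vehicle-treated wt1 cultures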; details: S. cerevisiae wt1 strain (SPY 50644) growth inhibition, stronger effect = higher value
In short: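 Compounds are added to wt1 yeast cultures. Growth is then measured. Inhibition is expressed relative to vehicle-treated controls.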

[3] = NCI Yeast Anticancer Drug Screen. Data for the rad50EPP+ strain (AID 151);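 further: 0% = growth of vehicle-treated control cultures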; details: S. cerevisiae rad50 mutant strain, stronger effect = higher value
In short: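 Strain rad50EPP+; compound exposure; % growth inhibition vs vehicle.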

[4] = NCI Yeast Anticancer Drug Screen. Data for the mgt1 strain (AID 153); details: S. cerevisiae mgt1 mutant growth inhibition, stronger effect = higher value
In short: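 Read-out: yeast growth inhibition vs vehicle control. Strain mgt1, drawn from a panel altered in DNA damage repair or cell cycle control.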

[5] = NCI Yeast Anticancer Drug Screen. Data for the rad50 strain (AID 155);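 further: 0% = growth of vehicle-only cultures of the same strain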; details: S. cerevisiae rad50 strain growth inhibition, stronger effect = higher value
In short: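 Inhibition values express reduced yeast growth in compound-treated cultures relative to vehicle-treated controls.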

[6] = NCI Yeast Anticancer Drug Screen. Data for the mec2-1 strain (AID 157); details: S. cerevisiae mec2-1 strain, stronger effect = higher value
In short: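 Cells of the genetically defined mec2-1 yeast strain are incubated with test compound. Inhibition of growth is calculated against vehicle-treated controls.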

[7] = NCI Yeast Anticancer Drug Screen. Data for the rad14 strain (AID 159);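 further: 0% = growth of vehicle-treated control cultures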; details: S. cerevisiae rad14 strain growth inhibition, stronger effect = higher value
In short: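 A mutant yeast strain defective in DNA damage repair is treated with compound; inhibition of its growth is scored against untreated, vehicle-exposed cultures.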

[8] = NCI Yeast Anticancer Drug Screen. Data for the sgs1 mgt1 strain (AID 161);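 further: 0% = growth of cultures given vehicle only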; details: S. cerevisiae sgs1 mgt1 strain, stronger effect = higher value
In short: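 Genetically altered yeast, compound exposure, growth inhibition relative to vehicle.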

[9] = NCI Yeast Anticancer Drug Screen. Data for the CLN2oe strain (AID 163);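 further: 0% = growth of vehicle-only control cultures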; details: S. cerevisiae CLN2oe strain, stronger effect = higher value
In short: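 Strain altered in cell-cycle control, incubated with compound; growth compared to solvent-treated controls.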

[10] = NCI Yeast Anticancer Drug Screen. Data for the cln2 rad14 strain (AID 165);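 further: 0% = growth equal to vehicle treated cultures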; details: S. cerevisiae cln2 rad14 strain, stronger effect = higher value
In short: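 The screen exposed genetically defined yeast (cln2 rad14) to test compounds and scored growth inhibition relative to vehicle-treated controls.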

[11] = NCI Yeast Anticancer Drug Screen. Data for the bub3 strain (AID 167); details: S. cerevisiae bub3 mutant strain, stronger effect = higher value
In short: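 Steps: expose the mutant yeast strain to compound; grow alongside vehicle-treated cultures; measure growth; express inhibition against the vehicle cultures.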

[12] = NCI Yeast Anticancer Drug Screen. Data for the wt2 strain (AID 169);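 further: 0% = growth of vehicle-treated yeast cultures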; details: S. cerevisiae wt2 strain growth inhibition, stronger effect = higher value
In short: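 Steps: yeast strain treated with compound; growth recorded; inhibition calculated relative to cultures given vehicle alone.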

[13] = NCI Yeast Anticancer Drug Screen. Data for the mlh1 strain (AID 171);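 further: 0% = growth of vehicle-treated control cultures of the same strain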; details: S. cerevisiae mlh1 strain growth inhibition, stronger effect = higher value
In short: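 Yeast screen: mutant strain plus compound, growth scored against vehicle control wells.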

[14] = NCI Yeast Anticancer Drug Screen. Data for the sgs1 strain (AID 173);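 further: 0% = growth of vehicle-only control cultures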; details: S. cerevisiae sgs1 mutant, stronger effect = higher value
In short: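 Inhibition of yeast growth served as the measure. The mutant strain was treated with each compound, and growth was normalised to cultures receiving vehicle alone.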

[15] = NCI Yeast Anticancer Drug Screen. Data for the mlh1 rad18 strain (AID 175); details: S. cerevisiae mlh1 rad18 strain growth inhibition, stronger effect = higher value
In short: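 Compound-treated yeast growth, normalised to vehicle controls. Strain bears defined DNA repair mutations.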

[16] = NCI Yeast Anticancer Drug Screen. Data for the rad18 strain (AID 177); details: S. cerevisiae rad18 mutant growth inhibition, stronger effect = higher value
In short: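 Inhibition values reflect reduced yeast growth compared with vehicle-treated controls, using a strain engineered with a DNA damage repair defect.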

[17] = at 5.0 µM (retest, dose inferred, filed as 0.5)
[18] = at 50.0 µM (retest, dose inferred, filed as 5.0)

Measured: growth inhibition

CS(=O)(=O)OCCN(CCOS(C)(=O)=O)c1ccc(C=Nc2ccc(-c3csc(COc4ccccc4)n3)cc2)cc1
-73% (inactive) and 96% (active): [11]; [18]
81% (active) and 65% (inactive): [15]; [17]
-64% (inactive) and 98% (active): [8]; [18]
inactive: [1]; at 1.2 µM 15% | [1]; at 3.7 µM 29% | [2]; at 1.2 µM -30% | [2]; at 3.7 µM -33% | [2]; at 11.0 µM -8% | [3]; at 1.2 µM -2% | [3]; at 3.7 µM -11% | [3]; at 11.0 µM 49% | [4]; at 1.2 µM -22% | [4]; at 3.7 µM -16% | [4]; at 11.0 µM 23% | [5]; at 1.2 µM -29% | [5]; at 3.7 µM -5% | [5]; [17] 44% and 40% | [5]; at 11.0 µM 63% | [6]; at 1.2 µM -46% | [6]; at 3.7 µM -18% | [6]; [17] 33% and 34% | [6]; at 11.0 µM 41% | [7]; at 1.2 µM -25% | [7]; at 3.7 µM 14% | [7]; at 11.0 µM 59% | [8]; [17] -12% and 26% | [9]; at 1.2 µM 1% | [9]; at 3.7 µM 4% | [9]; at 11.0 µM 45% | [10]; [17] -2% and 25% | [11]; at 1.2 µM -36% | [11]; at 3.7 µM -16% | [11]; [17] -4% and 19% | [11]; at 11.0 µM 47% | [12]; at 1.2 µM -4% | [12]; at 3.7 µM 11% | [12]; at 11.0 µM 54% | [13]; at 1.2 µM -24% | [13]; at 3.7 µM -17% | [13]; at 11.0 µM 42% | [14]; at 1.2 µM 11% | [14]; at 3.7 µM 14% | [14]; at 11.0 µM 64% | [16]; at 1.2 µM 15% | [16]; at 3.7 µM 61%
active: [1]; at 11.0 µM 76% | [1]; at 33.0 µM 96% | [1]; at 100.0 µM 93% | [2]; at 33.0 µM 90% | [2]; at 100.0 µM 91% | [3]; at 33.0 µM 94% | [3]; at 100.0 µM 93% | [4]; at 33.0 µM 90% | [4]; at 100.0 µM 91% | [5]; at 33.0 µM 93% | [5]; [18] 95% and 96% | [5]; at 50.0 µM 97% | [5]; at 100.0 µM 91% | [6]; at 33.0 µM 93% | [6]; [18] 96% | [6]; at 50.0 µM 98.2% | [6]; at 100.0 µM 91% | [7]; at 33.0 µM 95% | [7]; at 100.0 µM 94% | [8]; at 50.0 µM 84.8% and 97.7% | [9]; at 33.0 µM 93% | [9]; at 100.0 µM 90% | [10]; at 50.0 µM 85.3% and 95.8% | [11]; at 33.0 µM 91% | [11]; at 50.0 µM 84.5% and 96.2% | [11]; at 100.0 µM 88% | [12]; at 33.0 µM 92% | [12]; at 100.0 µM 91% | [13]; at 33.0 µM 94% | [13]; at 100.0 µM 92% | [14]; at 33.0 µM 93% | [14]; at 100.0 µM 92% | [15]; [18] 95% and 97% | [15]; at 50.0 µM 97.2% | [16]; at 11.0 µM 84% | [16]; at 33.0 µM 95% | [16]; at 100.0 µM 91%
-80% (inactive) and 96% (active): [10]; [18]

O=[n+]1c2ccccc2n([O-])c2cc(Br)ccc21
active: [1]; at 1.2 µM 94% | [1]; at 3.7 µM 98% | [1]; at 11.0 µM 98% | [1]; at 33.0 µM 98% | [1]; at 100.0 µM 98% | [2]; at 11.0 µM 82% | [2]; at 33.0 µM 99% | [2]; at 100.0 µM 98% | [3]; at 1.2 µM 96% | [3]; at 3.7 µM 98% | [3]; at 11.0 µM 99% | [3]; at 33.0 µM 99% | [3]; at 100.0 µM 97% | [4]; at 33.0 µM 99% | [4]; at 100.0 µM 98% | [5]; at 1.2 µM 86% | [5]; at 3.7 µM 97% | [5]; [17] 96% | [5]; at 11.0 µM 98% | [5]; at 33.0 µM 99% | [5]; [18] 98% | [5]; at 50.0 µM 99.2% | [5]; at 100.0 µM 97% | [6]; [17] 85% | [6]; at 11.0 µM 92% | [6]; at 33.0 µM 99% | [6]; [18] 99% | [6]; at 50.0 µM 99.3% | [6]; at 100.0 µM 98% | [7]; at 11.0 µM 95% | [7]; at 33.0 µM 100% | [7]; at 100.0 µM 98% | [8]; [18] 99% | [8]; at 50.0 µM 99.2% | [9]; at 33.0 µM 99% | [9]; at 100.0 µM 98% | [10]; [18] 99% | [10]; at 50.0 µM 94.6% | [11]; at 11.0 µM 96% | [11]; at 33.0 µM 99% | [11]; [18] 99% | [11]; at 50.0 µM 99.4% | [11]; at 100.0 µM 99% | [12]; at 11.0 µM 99% | [12]; at 33.0 µM 100% | [12]; at 100.0 µM 98% | [13]; at 33.0 µM 99% | [13]; at 100.0 µM 98% | [14]; at 11.0 µM 97% | [14]; at 33.0 µM 99% | [14]; at 100.0 µM 98% | [15]; [17] 87% | [15]; [18] 98% | [15]; at 50.0 µM 99.2% | [16]; at 1.2 µM 84% | [16]; at 3.7 µM 92% | [16]; at 11.0 µM 98% | [16]; at 33.0 µM 99% | [16]; at 100.0 µM 98%
inactive: [2]; at 1.2 µM 7% | [2]; at 3.7 µM 43% | [4]; at 1.2 µM 5% | [4]; at 3.7 µM 5% | [4]; at 11.0 µM 51% | [6]; at 1.2 µM 18% | [6]; at 3.7 µM 52% | [7]; at 1.2 µM 36% | [7]; at 3.7 µM 56% | [8]; [17] 66% | [9]; at 1.2 µM 6% | [9]; at 3.7 µM 9% | [9]; at 11.0 µM 38% | [10]; [17] 19% | [11]; at 1.2 µM 42% | [11]; at 3.7 µM 63% | [11]; [17] 63% | [12]; at 1.2 µM 47% | [12]; at 3.7 µM 69% | [13]; at 1.2 µM -3% | [13]; at 3.7 µM 19% | [13]; at 11.0 µM 61% | [14]; at 1.2 µM 34% | [14]; at 3.7 µM 39%
